Measurements taken from PubChem BioAssay (NCATS).
A number with no mark means an inactive call. Results filed as inconclusive are left out. Entries that show only a call come without a potency. Calls of active or inactive are those of the source. Calls follow the shape of the dose curve; as a rule, active = well fitted curve in the direction sought with a large enough effect; inconclusive = small, poorly fitted or top-dose-only effect, or another doubt; inactive = no such curve, though single readings can be large; an effect the other way counts as inactive or inconclusive.

Key:
[1] = Cellular Toxicity (caspase-3) Mesangial (AID 660); settings: mesangial cells, normalized: DMSO 0%, 100 µM tamoxifen 100%; at 91.7 µM (top of the series);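 also: combined caspase 3 and 7 activity read by Caspase-Glo luminescence; cells exposed to compound for 16 h before the caspase read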
Procedure, shortened: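 Mesangial cells, 1000/well, 5 h settle at 37 °C; compound 16 h, 37 °C; Caspase-Glo 3/7 reagent 20 min RT; luminescence. Norm.: DMSO = 0%, tamoxifen 100 uM = 100%. AC50, Hill fit.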

[2] = Cellular Toxicity (caspase-3) SK-N-SH (AID 661)
Procedure, shortened: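 Human neuroblastoma SK-N-SH, 1500 cells/well, 5 hr pre-incubation, then compound 16 hr, 37 °C. Caspase-Glo 3/7 reagent, 1 hr RT, luminescence. Norm. to DMSO/10 uM staurosporine; Hill-fit AC50.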

[3] = Cellular Toxicity (caspase-3) H-4-II-E (AID 663); settings: H-4-II-E rat hepatoma, scaled: DMSO 0%, 100 µM tamoxifen 100%; at 92.2 µM (top of the series);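 also: cells exposed to compound for 16 hr before readout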
Procedure, shortened: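 Luminescence from caspase-cleaved aminoluciferin substrate, read 20 min after reagent addition, reports caspase 3/7 activation in rat H-4-II-E cells after 16 hr compound exposure. Normalized to DMSO (basal) and 100 uM tamoxifen (100%); AC50 from Hill fits.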

[4] = Cellular Toxicity (caspase-3) Hek293 (AID 664); settings: HEK293 caspase-3 activation, DMSO = 0%, 100 µM tamoxifen = 100%; at 92.2 µM (top of the series);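 also: cells exposed to compound for 16 h at 37 °C before readout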
Procedure, shortened: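 Cells plated, 5 hr at 37 °C; compounds added; 16 hr at 37 °C; Caspase-Glo 3/7 reagent, 20 min RT; luminescence read. Activation expressed relative to DMSO and 100 uM tamoxifen, AC50 by Hill model.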

[5] = Cellular Toxicity (caspase-3) N2a (AID 665);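 also: compound exposure lasted 16 h at 37 °C before readout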
Procedure, shortened: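 N2a cells, 1500/well, 5 h settle at 37 °C; cpd 16 h, 37 °C; Caspase-Glo 3/7, 1 h RT; luminescence. Norm: DMSO = 0, 10 uM staurosporine = 100%. AC50, Hill fit.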

[6] = Cellular Toxicity (caspase-3) Renal Proximal Tubule (AID 667); settings: Potency: caspase-3 activation;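 also: cells exposed to compound for 16 hours at 37 °C before detection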
Procedure, shortened: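 In qHTS format, rat primary proximal tubule cells seeded at 1000 per well are exposed to compounds for 16 hours at 37 °C. An increase in Caspase-Glo 3/7 luminescence indicates caspase activation.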

[7] = molecular target: Cytochrome P450 3A4 (Homo sapiens) (UniProt P08684); assay: qHTS Assay for Inhibitors and Substrates of Cytochrome P450 3A4 (AID 884); also: nearly all actives have a fitted effect of over 50% in size; also: potency is read from the fitted curve at half-maximal effect
Chain of Cytochrome P450 3A4 (Homo sapiens) (P08684 whole entry, looked up): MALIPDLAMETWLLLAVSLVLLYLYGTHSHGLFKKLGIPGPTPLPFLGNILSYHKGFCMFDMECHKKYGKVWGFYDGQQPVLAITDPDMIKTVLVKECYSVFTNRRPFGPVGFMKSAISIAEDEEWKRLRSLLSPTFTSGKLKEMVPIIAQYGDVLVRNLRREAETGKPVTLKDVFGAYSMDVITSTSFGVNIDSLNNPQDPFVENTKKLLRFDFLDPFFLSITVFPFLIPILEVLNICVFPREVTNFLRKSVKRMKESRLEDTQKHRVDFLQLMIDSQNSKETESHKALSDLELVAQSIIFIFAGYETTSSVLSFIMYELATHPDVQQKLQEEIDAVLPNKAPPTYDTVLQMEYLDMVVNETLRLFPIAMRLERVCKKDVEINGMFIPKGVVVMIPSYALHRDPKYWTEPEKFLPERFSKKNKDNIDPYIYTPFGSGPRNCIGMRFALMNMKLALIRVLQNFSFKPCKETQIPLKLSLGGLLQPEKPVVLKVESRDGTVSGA
Procedure, shortened: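 20 nM human CYP3A4 with 25 uM Luciferin-PPXE (at KM) in 200 mM KPO4, preincubated 10 min with compound; NADPH regeneration started a 60 min RT reaction. Luciferin detected by luminescence, normalized to 57 uM ketoconazole as full inhibition.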

[8] = Cell Viability - LYMP2-001 (AID 921);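 also: cells exposed to compound for 24 h at 37 °C; nearly all actives have a fitted effect of over 70% in size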
Procedure, shortened: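 qHTS, 1536-well; lymphoblastoid cells, 24 hr compound, 37 C; ATP by CellTiter-Glo, 30 min RT; luminescence; Hill-fit AC50.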

[9] = Cellular Toxicity (caspase-3) NIH 3T3 (AID 666)
Procedure, shortened: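 Luminescence from aminoluciferin released by caspase-3/7 cleavage of a peptide substrate served as read-out. Mouse fibroblast NIH 3T3 cells were exposed to compounds over a concentration range for 16 hours, and AC50 values came from standard Hill modelling.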

[10] = molecular target: Cytochrome P450 3A4 (Homo sapiens) (UniProt P08684); assay: qHTS Assay for Activators of Cytochrome P450 3A4 (AID 885); also: nearly all actives have a fitted effect of over 65% in size
Procedure, shortened: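 20nM CYP3A4 + 25uM Luciferin-PPXE (=KM), 200mM KPO4; cpd 10 min RT; NADPH regen, 60 min RT; stop w/ detection buffer, 20 min; luminescence. Normalized to 57 uM ketoconazole.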

| Compound | caspase-3 activation [1] | outcome [2] | caspase-3 activation [3] | caspase-3 activation [4] | outcome [5] | Potency [6] | Potency [7] | Potency [8] | outcome [9] | outcome [10] |
| --- | --- | --- | --- | --- | --- | --- | --- | --- | --- | --- |
| O=C(O)c1cccc(Cl)c1Cl | 0.259% | inactive | -0.64% | -1.27% | inactive | inactive | inactive | inactive |  |  |
| O=C(O)c1ccc(CO)o1 | -0.701% | inactive | 0.706% |  | inactive | inactive | inactive |  | inactive |  |
| O=C(O)c1cc(Cl)cc(Cl)c1 | -0.386% | inactive | -0.143% | 1.27% | inactive |  | inactive | inactive | inactive |  |
| Cc1ccc(Cl)cc1N | -0.617% | inactive | -0.363% | -3.36% | inactive | inactive |  | inactive |  | inactive |
| Cc1ccc2c(c1[N+](=O)[O-])C(=O)c1ccccc1C2=O | -0.888% | inactive | -1.7% | -1.55% | inactive | inactive | 12.6 µM (active) | inactive |  | inactive |
| CCCCOCCOCCSC#N | -0.616% | inactive | 0.183% | -2.09% | inactive | inactive | inactive | inactive |  |  |
| O=Cc1ccc(CO)o1 | -0.0811% | inactive | 1.58% | -1.08% | inactive | inactive | inactive | inactive |  |  |
| C=C(C)C(=O)OCCCCCCCCCC | -0.0364% | inactive | -0.285% | 2.37% | inactive | inactive | inactive | inactive |  |  |
| O=C1CCCCC1 | 1.1% | inactive | 0.476% | 0.988% | inactive | inactive | inactive | inactive |  |  |
| CCOc1cccc(N)c1 | 0.896% | inactive | 1.28% |  | inactive | inactive | 31.6 µM (active) | inactive | inactive | inactive |
| Cc1cccc(C(=O)O)c1 | -1.17% | inactive | -1.62% | -3.34% | inactive |  |  | inactive |  |  |
| C=C(C)C(=O)OCC(C)O (stereo unspecified) | 0.397% | inactive | 0.102% | -1.45% | inactive |  | inactive | inactive | inactive |  |
| COc1ccc(N=[N+]([O-])c2ccc(OC)cc2)cc1 | -3.45% | inactive | -3.45% | -8.4% | inactive | inactive | inactive | inactive |  |  |
| Cc1cccc(Br)c1 | -0.167% | inactive | 0.836% | -1.49% | inactive | inactive | inactive | inactive |  |  |
| ClC/C=C/CCl | 0.143% | inactive | 3.85% | 1.61% | inactive | inactive | inactive |  |  |  |
| Cc1ccc(Cl)cc1 | 0.555% | inactive | 0.337% | 0.748% | inactive | inactive | inactive | inactive |  |  |
| CCC(C)(C)OC | -0.415% | inactive | 0.321% |  | inactive | inactive | inactive | inactive |  |  |
| c1ccc2[nH]cnc2c1 | 0.6% | inactive | -0.984% |  | inactive | inactive | inactive | inactive |  |  |
| CC(=O)c1nccs1 | 0.103% | inactive | 1.15% |  | inactive | inactive | inactive | inactive | inactive |  |
| CC(=O)CCc1ccccc1 | -0.0155% | inactive |  | 0.352% | inactive | inactive | inactive | inactive | inactive |  |
